Source: PubChem (SRMLSC)
Shown are actives, neighbours in structure and some others; about 6.8% of the full set was active somewhere.
PMK inhibit – blocks S. pneumoniae phosphomevalonate kinase | AID 539 | inhibition, % at 10 µM | 65,000 tested, 0.49% active | purified PMK, PK/LDH-coupled NADH absorbance 340 nm;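 active = top-ranked compounds by inhibition in the single 10 µM screen, taking a fixed number of the strongest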
Autofluor 339 – intrinsic fluorescence of library compounds, ex339/em460 – biochemical, MLSMR library, data from DPM-DC assay, artefact control, profiling panel; compound autofluorescence, ex339/em460 nm, NADH buffer; hits give high values; 1 = no-compound wells, NADH background; fluorescence fold increase at 10 µM; 65,000 tested, 5.5% active; AID 709;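 active = at 10 µM, mean starting fluorescence two-fold or more over control wells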;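 note: signal is the first read of a kinetic run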
MK inhibit – S. pneumoniae mevalonate kinase inhibition; purified MK, PK/LDH-coupled NADH absorbance 340 nm; inhibition, % at 10 µM; 65,000 tested, 0.48% active; AID 555;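 active = ranked among the strongest by inhibition in the single 10 µM screen, a fixed top-ranked set picked for dose follow-up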
NADH coupling – inhibitors of enzymes used to reach an NAD/NADH endpoint; 65,000 tested, 0.02% active; AID 774; IC50, µM (titrated, usually from 10 µM); coupled PK/LDH NADH assays, four targets;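 active = single-dose screening hits from any of four coupled enzyme assays that gave an IC50 when retested across doses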;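 note: the DPM-DC format reads NADH fluorescence rather than 340 nm absorbance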
DPM-DC inhibit – blocks S. pneumoniae diphosphomevalonate decarboxylase; purified DPM-DC, PK/LDH coupled NADH fluorescence; calls only at 10 µM; 65,000 tested, 0.49% active;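 active = the 320 compounds with the highest percent inhibition in the single-dose primary screen, excluding strongly autofluorescent ones, cut at about 32% in these data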;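 note: kinetic rate of NADH fluorescence loss reporting ADP formed by the decarboxylase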
A340 absorber – compounds absorbing at 340 nm; compound absorbance at 340 nm, fold over control; AID 708; fold change at 10 µM; 65,000 tested, under 10 active;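 active = at 10 µM dose, initial 340 nm absorbance at least 2 fold that of control wells; inactive = change under 2 fold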;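 note: initial absorbance extrapolated from kinetic A340 decline of NADH oxidation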
Each line names hits and unclear results; the compound was inactive in the other large screens; [ ] = remark or other dose.

COc1ccc(C2C(C#N)=C(/N=C/N3CCN(C)CC3)OC3=C2C(=O)CC(C)(C)C3)cc1OC (configuration not stated)	none
CCOC(=O)c1nc(N2CCN(C(=O)OCC)CC2)c2c3c(sc2n1)CCCC3	Autofluor 339 3.69 (not shown: DPM-DC inhibit)
CN(C1CCCCC1)S(=O)(=O)Cc1ccccc1	none
CC(C)c1nc(SCC(=O)NCc2ccc3c(c2)OCO3)c2c(=O)n(C)c(=O)n(C)c2n1	none
COc1ccc2cc3cc(C(=O)NCC4CCCO4)oc3nc2c1 (configuration not stated)	Autofluor 339 3.46 (not shown: DPM-DC inhibit)
O=C(NCc1cccs1)c1cc2ccccc2o1	none
CC(=O)Nc1c(-c2ccc(F)cc2)nc2ccccn12	none (not shown: DPM-DC inhibit)
COC(=O)[C@H](CCSC)NC(=O)Nc1ccc(C)cc1C	none
COCCNC(=O)c1c(N)n(-c2cccc(C)c2)c2nc3ccccc3nc12	Autofluor 339 3.9 (not shown: DPM-DC inhibit)
CCOc1ccc2nc(NCCNC(=O)C(C)C)c(C)cc2c1	Autofluor 339 4.7 (not shown: DPM-DC inhibit)
CC(=O)c1cccc(NC(=O)C2CCCC2)c1	none
Clc1ccc(-c2nnc3sc(-c4ccc(Br)o4)nn23)cc1	Autofluor 339 2.2
N#Cc1c(-c2cccnc2)c2c([nH]c1=S)CCCC2	MK inhibit 80, DPM-DC inhibit active
Cc1oc2c(CN3CCOCC3)c(O)ccc2c(=O)c1-c1ccc(Br)cc1	Autofluor 339 3.1 (not shown: DPM-DC inhibit)
O=C(CSc1nnc2ccccn12)NC(=O)NC1CCCC1	none
COc1ccc(C2C=C(c3ccc(Cl)cc3)Nc3nc(NC(C)=O)nn32)cc1 (configuration not stated)	Autofluor 339 2.3 (not shown: DPM-DC inhibit)
CCOC(=O)C1CCCCN1C(=O)CCc1c(C)nc2cc(-c3ccccc3)nn2c1C (configuration not stated)	none
CCOc1cc(NC(=O)c2ccco2)c(OCC)cc1NC(=O)CCc1ccc(OC)cc1	Autofluor 339 2.1, DPM-DC inhibit active[fluoresces]
COc1ccc(C(=O)Nc2nc(-c3cccs3)cs2)cc1	none
Cc1nnc(Sc2nc3c(c(=O)n(C)c(=O)n3C)n2Cc2ccc(Cl)cc2)s1	none
Cc1cc(C)n(-c2nc3ccccc3c(=O)n2OCC(=O)Nc2c(C)cccc2C)n1	none
O=C(NCC(=O)N(CC1CCCO1)C(C(=O)NC1CCCC1)c1cccnc1)c1ccco1 (configuration not stated)	none
O=C(Nc1ccc(-c2nc3cccnc3s2)cc1)c1ccc(Br)o1	Autofluor 339 2.2 (not shown: DPM-DC inhibit)
CCC(=O)Nc1c(C)cc(C)cc1Cl	none
O=c1c2cc(N3CCOCC3)ccc2[nH]c(=S)n1CCCN1CCCCCC1	Autofluor 339 2.91
CCCNc1ncccc1C(N)=O	Autofluor 339 3.4 (not shown: DPM-DC inhibit)
C=CCn1c(NC(=O)c2ccco2)c(S(=O)(=O)c2ccccc2)c2nc3ccccc3nc21	Autofluor 339 3.8 (not shown: DPM-DC inhibit)
CC(C(=O)NC1CCCC1)N(Cc1ccco1)C(=O)c1snc(C(=O)NC2CCCC2)c1N (configuration not stated)	Autofluor 339 2.4
CCOC(=O)C(CC)Sc1nc2c(cnn2-c2ccccc2)c(=O)[nH]1 (configuration not stated)	none
CCOC(=O)c1nn(-c2cc(C(=O)OC)cc(C(=O)OC)c2)cc1O	none
CCCC(=O)Nc1nc2ccc(OCC)cc2s1	none
O=C(c1ccc(N2CCCCS2(=O)=O)cc1)N1CCN(c2ccc(N3CCOCC3)nn2)CC1	Autofluor 339 2.14 (not shown: DPM-DC inhibit)
CCC(CC)C(=O)Nc1c2cnn(-c3ccccc3)c2nc(=O)n1-c1ccccc1	Autofluor 339 2.19
O=C(COC(=O)c1cc(-c2cccs2)nc2ccccc12)NCc1ccco1	Autofluor 339 4.9 (not shown: DPM-DC inhibit)
COCCCn1c2nc3ccccc3nc2c2c(=O)n(Cc3ccc(Cl)cc3)cnc21	Autofluor 339 3.8 (not shown: DPM-DC inhibit)
CCN(CC)CCN(Cc1cc2cc(C)ccc2[nH]c1=O)C(=O)Nc1ccccc1OC	none
Nc1ccc(CN2CCN(c3ccc4ccccc4n3)CC2)cc1	none
CCOC(=O)c1sc(=NC(=O)c2ccc(S(=O)(=O)N3CC(C)OC(C)C3)cc2)n(C)c1C (configuration not stated)	Autofluor 339 3.9
CN1C(=O)CC(N2CCN(c3ccc(Cl)c(Cl)c3)CC2)C1=O (configuration not stated)	none
CC(C)C(=O)Nc1nnc(-c2ccccc2)o1	none
CCCCCC(=O)Nc1ccc2oc(-c3cncc(Br)c3)nc2c1	Autofluor 339 2.5
COC(=O)c1ccc2[nH]c(C)cc(=O)c2c1	Autofluor 339 2.3 (not shown: DPM-DC inhibit)
COc1ccc(S(=O)(=O)NCC(=O)N(CC(=O)NCC2CCCO2)c2c(C)cccc2C)cc1 (configuration not stated)	none
C=CCn1c(SCC(=O)Nc2c(C)cccc2C)nnc1-c1cnccn1	none
Cc1ccc(-c2cn3cccnc3n2)cc1NC(=O)c1ccc(Br)o1	Autofluor 339 3.5 (not shown: DPM-DC inhibit)
Cc1noc(C)c1S(=O)(=O)Nc1ccc(C(=O)N2CCc3ccccc3C2)cc1	none
COCCNc1oc(-c2ccc(Cl)cc2)nc1C#N	Autofluor 339 2.4 (not shown: DPM-DC inhibit)
Cc1sc2nc(SCC(=O)c3cc(C)n(CC4CCCO4)c3C)n(C(C)C)c(=O)c2c1C (configuration not stated)	none
CCC(=O)N1CCN(c2nc(-c3ccccc3)c3c(c2C#N)CCCC3)CC1	Autofluor 339 2.1 (not shown: DPM-DC inhibit)
CN1CCN(c2nc(-c3cccs3)cc(C(F)(F)F)n2)CC1	none
CCOC(=O)c1sc2nc(N3CCOCC3)c3c(c2c1N)CCCC3	Autofluor 339 3.7 (not shown: DPM-DC inhibit)
CCCOC(=O)C1=C(C)NC2=C(C(=O)CC(C)(C)C2)C1c1ccc(N(C)C)cc1 (configuration not stated)	none
O=C(Nc1cc2nn(-c3ccccc3)nc2cc1Cl)c1ccco1	Autofluor 339 3.8 (not shown: DPM-DC inhibit)
O=C(NC1=NC2CCCCC2N1)c1ccccc1 (configuration not stated)	none
CCCCn1c(-c2ccccc2)nc2c(=O)n(C)c(=O)[nH]c21	Autofluor 339 3.7 (not shown: DPM-DC inhibit)
Cc1cc(NC(=O)COC(=O)CCC(=O)c2ccc(F)cc2)no1	none
CC1(C)Cc2c(C#N)c(OCC(=O)c3ccc(Cl)cc3)nc(-c3ccco3)c2CO1	Autofluor 339 2.1
CCCCn1c(=O)[nH]c(=O)c2c1nc(-c1ccc(C#N)cc1)n2C1CCCC1	Autofluor 339 5.17 (not shown: DPM-DC inhibit)
COc1ccc2[nH]c(=O)c(-c3noc(-c4ccccc4)n3)cc2c1	Autofluor 339 3.6 (not shown: DPM-DC inhibit)
O=C(CSc1nc(-c2ccncc2)nn1CC(=O)N1CCCCC1)NC1CCCC1	none
COC(=O)c1cc(-c2cccc(OC)c2)on1	none
Cc1cccn2c(=O)c3cc(C(=O)NCc4ccccc4)c(=N)n(CCCN4CCOCC4)c3nc12	Autofluor 339 5.2 (not shown: DPM-DC inhibit)
Cc1cccn2c(=O)c3cc(C#N)c(=O)n(-c4c(C)n(C)n(-c5ccccc5)c4=O)c3nc12	none
Cn1c(NC(=O)Cc2ccc(F)cc2)cc(=O)n(C)c1=O	none
Cc1ccc(C)c(S(=O)(=O)Nc2ccc3scnc3c2)c1	none
CCOCC(=O)Nc1cc(-c2cn3cccnc3n2)ccc1C	Autofluor 339 5.3 (not shown: DPM-DC inhibit)
O=C(CC1Oc2ccccc2NC1=O)NCCCN1CCN(C2CCCCC2)CC1 (configuration not stated)	none
